The results in this text go back to PubChem BioAssay (Tox21).

Assay [1] is described as follows: qHTS assay to identify small molecule antagonists of the estrogen related receptor (ERR) signaling pathway from Tox21 library - cell viability counter screen (AID 1224834). Also: nearly all actives have a fitted effect of over 30% in size. Also: potency is read from the fitted curve at half-maximal effect. The note with it: ERR reporter cells viability, CellTiter-Fluor, 17.5 h; series mostly up to 92.4 µM. The method in brief:
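Compounds in DMSO were pinned onto ERR cells that had been incubated for 6 h, and the plates were held at 37 C for 17.5 h. CellTiter-Fluor reagent was then added and fluorescence was measured after 30 min.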

Assay [2] in a line: qHTS assay to identify small molecule agonists of the constitutive androstane receptor (CAR) signaling pathway - cell viability counter screen (AID 1224836). Also: nearly all actives have a fitted effect of over 45% in size. Also: potency is read from the fitted curve at half-maximal effect. As to conditions: HepG2-CYP2B6-hCAR viability, CellTiter-Fluor, 23 h, PK11195 added to every well; series mostly up to 92.4 µM. The method in brief:
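Counter screen multiplexed with the CAR reporter readout: HepG2 cells co-transfected with hCAR and the CYP2B6-2.2kb construct receive a 15-concentration compound series and 0.75 uM PK11195 (final), then CellTiter-Fluor fluorescence is read after 23 h.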

Assay [3] in a line: qHTS assay to identify small molecule antagonists of the constitutive androstane receptor (CAR) signaling pathway - cell viability counter screen (AID 1224837). Also: nearly all actives have a fitted effect of over 45% in size. Also: potency is read from the fitted curve at half-maximal effect. As to conditions: HepG2-CYP2B6-hCAR viability, CellTiter-Fluor, 23 h, co-treated with 50 nM CITCO; series mostly up to 92.4 µM. In short, it runs like this: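 Cells are seeded, rested 4 hr at 37 C/5% CO2, dosed with compound (15-point series) and 50 nM CITCO, incubated a further 23 hr, and then CellTiter-Fluor reagent is added before fluorescence is read. The line is HepG2 with stable hCAR and CYP2B6-2.2kb.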

A short description of assay [4]: qHTS assay to identify small molecule antagonists of the estrogen related receptor signaling pathway with the pleiotropic PPARgamma coactivator (PGC) from Tox21 10K library - cell viability counter screen (AID 1224840; active = well fitted cell-killing curve with a large enough effect in the repeat runs, not every such curve was filed as active; also: nearly all actives have a fitted effect of over 40% in size; also: potency is read from the fitted curve at half-maximal effect). The note with it: PGC/ERR reporter cells viability, CellTiter-Fluor, 17.5 h; series mostly up to 92.4 µM. In short, it runs like this:
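Cell viability is measured by CellTiter-Fluor fluorescence in PGC/ERR cells that receive compounds after a 6-hour attachment period and are then incubated 17.5 hours at 37 C.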

A short description of assay [5]: qHTS assay to identify small molecule agonists of the hypoxia (HIF-1) signaling pathway - cell viability counter screen (AID 1224844; calls by dose curve; also: nearly all actives have a fitted effect of over 50% in size; also: potency is read from the fitted curve at half-maximal effect). As to conditions: HRE-bla ME-180 viability, CellTiter-Glo luminescence, 17 h; series mostly up to 76.8 µM. In short, it runs like this:
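Viability counter screen: HRE-bla ME-180 cells plated 5 hrs before compound addition, treated 17 hrs at 37C and 5% CO2, then CellTiter-Glo added after the FRET reporter read; luminescence after 30 min.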

Assay [6] in a line: qHTS assay to identify small molecule agonists of H2AX (AID 1224845; active = well fitted activation curve with a large enough effect in the signal ratio in the repeat runs, not every such curve was filed as active; the % refers to the signal ratio; also: potency is read from the fitted curve at half-maximal effect). As to conditions: CHO-K1 phospho-H2AX Ser139 HTRF, 3 h; series mostly up to 154 µM. In short, it runs like this: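 Phospho-H2AX Ser139 measured by HTRF (ex 320 nm; em 665 and 620 nm) after 24 hr antibody incubation. Compounds, 15 concentrations, 0.76% DMSO, were applied to CHO-K1 cells for 3hr at 37C before lysis.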
Background: Quantitative high-throughput screening tests each substance at several concentrations.

Assay [7] in a line: qHTS assay to identify small molecule agonists of H2AX - cell viability counter screen (AID 1224847; calls by dose curve; also: nearly all actives have a fitted effect of over 30% in size; also: potency is read from the fitted curve at half-maximal effect). The note with it: CHO-K1 viability, CellTiter-Glo luminescence, 3 h; series mostly up to 154 µM. In short, it runs like this:
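We seed wild-type CHO-K1 cells overnight, treat them for 3 hr at 37C with compounds in 15-concentration series, and quantify remaining viability by CellTiter-Glo luminescence.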

A short description of assay [8]: qHTS RealTime-Glo MT Cell Viability Assay in HepG2 cells - 24 hour (AID 1224867). Also: nearly all actives have a fitted effect of over 50% in size. Also: potency is read from the fitted curve at half-maximal effect. The note with it: RealTime-Glo luminescence; series mostly up to 76.8 µM. The method in brief:
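Cell number in HepG2 cultures estimated from NanoLuc luminescence generated by metabolic reduction of a prosubstrate by living cells. The homogeneous, nonlytic format allowed repeated reads at 0, 8, 16, 24, 32 and 40 h of compound exposure.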

Assay [9] can be described thus: qHTS RealTime-Glo MT Cell Viability Assay in HEK293 cells - 32 hour (AID 1224868). Also: nearly all actives have a fitted effect of over 50% in size. Also: potency is read from the fitted curve at half-maximal effect. As to conditions: RealTime-Glo luminescence; series mostly up to 76.8 µM. In short, it runs like this:
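Homogeneous bioluminescent viability format in HEK293 cells (600 cells/well). Following 5 h at 37 C/5% CO2, 23 nL compound was pintooled; the signal was measured repeatedly during 40 h incubation.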

Assay [10] is described as follows: A CellTox Green Cytotoxicity Assay to monitor cytotoxicity in HEK293 cells - 0 hour (AID 1224869). Also: nearly all actives have a fitted effect of over 50% in size. The note with it: CellTox Green fluorescence; series mostly up to 76.8 µM. The method in brief:
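Dead-cell fluorescence measured kinetically: asymmetric cyanine dye, HEK293, 600 cells/well, 5 h settle, 23 nL cpd/DMSO, 37 C, reads 0–40 h every 8 h.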

Assay [11] is described as follows: qHTS RealTime-Glo MT Cell Viability Assay in HepG2 cells - 40 hour (AID 1224870). Also: nearly all actives have a fitted effect of over 50% in size. Also: potency is read from the fitted curve at half-maximal effect. The note with it: RealTime-Glo luminescence; series mostly up to 76.8 µM. In short, it runs like this: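 Real-time viability: cells seeded at 600 per well together with NanoLuc and cell-permeant prosubstrate, compounds added after 5 h incubation. Luminescence tracked at 0, 8, 16, 24, 32 and 40 h of exposure.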

Assay [12] deals with Nuclear receptor subfamily 1 group I member 3 (Homo sapiens) (UniProt Q14994). Put plainly: qHTS assay to identify small molecule agonists of the constitutive androstane receptor (CAR) signaling pathway (AID 1224839). Also: nearly all actives have a fitted effect of over 15% in size. Also: potency is read from the fitted curve at half-maximal effect. As to conditions: HepG2 hCAR CYP2B6-luciferase, agonist mode, 24 h; series mostly up to 92.4 µM. The method in brief: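 A 15-concentration quantitative screen uses HepG2 cells co-transfected stably with human CAR and CYP2B6-2.2kb reporter. Treatment lasts 24 h with 0.75 uM PK11195 final present; ONE-Glo luminescence is the signal.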
Nuclear receptor subfamily 1 group I member 3 (Homo sapiens), sequence (Q14994 whole entry, looked up): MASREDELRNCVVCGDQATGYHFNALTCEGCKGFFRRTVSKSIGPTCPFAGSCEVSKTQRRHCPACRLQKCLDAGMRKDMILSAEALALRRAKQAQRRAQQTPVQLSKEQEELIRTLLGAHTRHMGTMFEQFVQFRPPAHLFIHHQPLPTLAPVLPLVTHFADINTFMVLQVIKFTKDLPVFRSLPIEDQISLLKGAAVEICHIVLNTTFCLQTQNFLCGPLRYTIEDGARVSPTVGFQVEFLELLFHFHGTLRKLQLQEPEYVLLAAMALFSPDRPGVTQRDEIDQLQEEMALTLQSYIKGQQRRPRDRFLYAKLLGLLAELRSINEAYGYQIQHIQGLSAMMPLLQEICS

The nature of assay [13]: qHTS assay to identify small molecule antagonists of the estrogen related receptor signaling pathway with the pleiotropic PPARgamma coactivator (PGC) from Tox21 10K library (AID 1224841; call rule not given here). The note with it: PGC/ERR reporter cell line, ONE-Glo luciferase, 18 h; series mostly up to 92.4 µM. In short, it runs like this:
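Cells stably carrying the PGC/ERR reporter, seeded at 2,000 per well, received pin-transferred compounds 6 h post-plating. Exposure lasted 18 h at 37 C. Signal: One-Glo luminescence.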

Assay [14] is described as follows: qHTS assay to identify small molecule antagonists of the estrogen related receptor (ERR) signaling pathway from Tox21 library (AID 1224848). Also: nearly all actives have a fitted effect of over 50% in size. Also: potency is read from the fitted curve at half-maximal effect. As to conditions: ERR reporter cell line, luciferase antagonist mode, 18 h; series mostly up to 92.4 µM. The method in brief:
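ERR cell line, 2,000 cells/well. 6 h settle, then compound (DMSO) added; 18 h at 37 C; ONE-Glo luminescence after 30 min RT.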

Assay [15] in a line: qHTS assay to identify small molecule agonists of the estrogen related receptor (ERR) signaling pathway from Tox21 library (AID 1224849; calls by dose curve; also: nearly all actives have a fitted effect of over 15% in size). The note with it: ERR reporter cell line, ONE-Glo luciferase, 18 h; at 92.4 µM (top of the series) unless noted. The method in brief: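 Quantitative HTS in agonist format: NTP ERR cell line, compounds transferred in DMSO after 6 h plating, 18 h incubation at 37 C, ONE-Glo luminescence endpoint.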

Assay [16] has as its target Thyrotropin receptor (Homo sapiens) (UniProt P16473). The assay can be described thus: qHTS assay to identify small molecule agonists of the thyroid stimulating hormone receptor (TSHR) signaling pathway (AID 1224843; calls by dose curve; also: nearly all actives have a fitted effect of over 45% in size). As to conditions: TSHR-HEK293 cells, cAMP HTRF, agonist mode, 30 min; series mostly up to 92.4 µM. The method in brief:
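A cell-based cAMP HTRF format was run in TSHR-transfected HEK293 cells, 800 per well. Treatment: 30 min, room temperature. Detection: 1 h with labelled cAMP and anti-cAMP cryptate. Concentration-response over 15 points, three replicates.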

Assay [17] has as its target Nuclear receptor subfamily 1 group I member 3 (Homo sapiens) (UniProt Q14994). Put plainly: qHTS assay to identify small molecule antagonists of the constitutive androstane receptor (CAR) signaling pathway (AID 1224838).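 Also: HepG2 cells stably expressing hCAR with CYP2B6 luciferase reporter stimulated by CITCO; nearly all actives have a fitted effect of over 40% in size.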 Also: potency is read from the fitted curve at half-maximal effect. The note with it: HepG2-CYP2B6-hCAR luciferase, CITCO-stimulated, 24 h; series mostly up to 92.4 µM. The method in brief:
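Luminescence from a CYP2B6-2.2kb promoter reporter in hCAR-expressing HepG2 cells reflects CAR signaling. Cells received compounds at 15 concentrations and 50 nM CITCO (final), then incubated 24 h at 37 C/5% CO2.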

Assay [18] in a line: qHTS assay to identify small molecule agonists of the estrogen related receptor signaling pathway with the pleiotropic PPARgamma coactivator (PGC) from Tox21 10K library (AID 1224842). Also: nearly all actives have a fitted effect of over 15% in size. The note with it: PGC/ERR reporter cell line, luciferase ONE-Glo, 18 h; series mostly up to 92.4 µM. In short, it runs like this: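 Luminescence from One-Glo (30 min, room temperature) measured after PGC/ERR cells had 18 h at 37 C with pinned compound (23 nL in DMSO). Cells had been seeded at 2,000 per well and pre-incubated 6 h.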

A short description of assay [19]: qHTS assay to identify small molecule agonists of the hypoxia (HIF-1) signaling pathway (AID 1224846; active = well fitted activation curve with a large enough effect in the signal ratio in the repeat runs, not every such curve was filed as active; the % refers to the signal ratio). The note with it: HRE-bla ME-180 cells, beta-lactamase ratio, 17 h; series mostly up to 76.8 µM. In short, it runs like this:
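Agonist mode reporter screen. ME-180 cells stably expressing bla under HRE control received test compounds in DMSO for 17 hrs (37C, 5% CO2), and beta-lactamase activity was then detected with the CCF4-AM FRET substrate.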

Unmarked numbers belong to inactive results. Results filed as inconclusive are left out. Calls of active or inactive are those of the source. Unless noted, calls follow the shape of the dose curve; as a rule, active = well fitted curve in the direction sought with a large enough effect in the repeat runs; inconclusive = weak or mixed curves; inactive = no such curve, though single readings can be large; an effect the other way counts as inactive or inconclusive.
% is scaled to controls: 0 for no effect and ±100 for the full control effect.

Thyrotropin receptor (Homo sapiens), sequence (P16473 whole entry, looked up): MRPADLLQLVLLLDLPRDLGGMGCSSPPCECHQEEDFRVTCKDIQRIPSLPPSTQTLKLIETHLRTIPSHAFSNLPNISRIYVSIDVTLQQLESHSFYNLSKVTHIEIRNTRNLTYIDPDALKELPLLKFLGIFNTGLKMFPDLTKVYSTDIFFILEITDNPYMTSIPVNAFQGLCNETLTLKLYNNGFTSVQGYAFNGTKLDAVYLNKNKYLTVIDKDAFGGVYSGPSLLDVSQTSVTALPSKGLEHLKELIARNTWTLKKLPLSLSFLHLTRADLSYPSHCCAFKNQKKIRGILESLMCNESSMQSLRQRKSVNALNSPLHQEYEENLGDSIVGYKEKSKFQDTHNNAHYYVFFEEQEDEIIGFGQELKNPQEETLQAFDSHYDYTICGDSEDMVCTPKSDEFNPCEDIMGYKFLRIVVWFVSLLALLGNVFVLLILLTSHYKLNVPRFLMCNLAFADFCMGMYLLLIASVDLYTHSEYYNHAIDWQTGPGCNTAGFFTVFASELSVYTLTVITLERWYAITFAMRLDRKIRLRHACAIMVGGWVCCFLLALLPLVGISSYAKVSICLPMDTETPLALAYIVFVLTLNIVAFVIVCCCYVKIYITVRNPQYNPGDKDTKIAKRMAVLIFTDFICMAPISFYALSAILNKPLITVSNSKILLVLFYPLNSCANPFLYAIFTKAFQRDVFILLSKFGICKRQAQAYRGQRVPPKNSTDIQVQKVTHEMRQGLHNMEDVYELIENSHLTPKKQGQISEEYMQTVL

As to `CN(C)C(=S)[S-].CN(C)C(=S)[S-].[Cu+2]`, the Potency is 1.18 µM (active) in [1]; 3.73 µM (active) in [2]; 1.49 µM (active) in assay [3]; 0.938 µM (active) in assay [4]; 2.67 µM (active) in assay [5]; 2.45 µM (active) in assay [6]. The Potency is 27.5 µM (active) in assay [7], 2.67 µM (active) in assay [8], 1.34 µM (active) in assay [9] and 2.38 µM (active) in [11]. Further, in assay [10], the cytotoxicity was -8.31% [at 15.8 µM].

Take `O=C(Nc1ccc2[nH]ccc2c1)c1cc2cc(F)ccc2n1Cc1cccc(F)c1`: the Potency in assay [1] is 61.1 µM (active); in assay [3], 61.1 µM (active); in [12] it was 27.3 µM (active); in assay [5], 43.6 µM (active); in [14], 6.11 µM (active). In addition, the Potency entry in assay [2], in assay [13], in assay [6] and in assay [10] was “inactive” in each case. Further, in assay [15], the activity change, positive = activation was -52.2%.

In the case of `CC1(C)C(/C=C(\Cl)C(F)(F)F)C1C(=O)OC(C#N)c1cccc(Oc2ccccc2)c1` (stereo not drawn), the Potency entry in [1], in [2], in [3], in [12], in [4] and in assay [16] was “inactive” each time. The Potency result in assay [5], in assay [6], in assay [7], in assay [8], in assay [10] and in assay [11] was “inactive” each time.

As to `[Hg+2].[I-].[I-]`, the Potency is 6.86 µM (active) in assay [1]; 34.4 µM (active) in assay [2]; 30.6 µM (active) in assay [3]; 30.6 µM (active) in assay [17]; 4.33 µM (active) in assay [4]; 1.95 µM (active) in assay [5]. Also, the Potency in [7] was 8 µM (active); in [8], 9.77 µM (active); in [9], 3.09 µM (active); in assay [11] it was 12.3 µM (active). The Potency entry in [12] and in [10] was “inactive” throughout.

In the case of `CN(C)C1CSSSC1`, the Potency entry in assay [1], in [2], in assay [3], in assay [17], in assay [12] and in [4] was “inactive” throughout. The Potency entry in assay [18], in [5], in assay [7], in [14], in assay [8] and in assay [9] was “inactive” each time. The Potency result in assay [10] and in assay [11] was “inactive” in each case. For the same compound, the result in assay [19] was inactive.

For the compound `ClC(Cl)=C(Cl)Cl`, the Potency entry in [1], in assay [2], in assay [3], in [17], in [12] and in [4] was “inactive” in each case. In addition, the Potency entry in assay [16], in assay [5], in assay [6], in assay [7], in assay [8] and in assay [10] was “inactive” each time. For the same compound, the Potency result in assay [11] is “inactive”. For the same compound, the outcome in [19] was inactive.

On to `CCOCCOC(C)=O`, for which the Potency entry in [1], in assay [2], in [3], in assay [4], in [18] and in [16] was “inactive” each time. Besides, the Potency entry in assay [5], in [6], in assay [7], in assay [14], in assay [8] and in assay [9] was “inactive” in each case. The Potency result in assay [10] and in assay [11] was “inactive” in each case. Besides, the result in assay [19] was inactive.

As for `BrCBr`, the Potency result in assay [1], in assay [2], in [3], in assay [17], in [12] and in assay [4] was “inactive” in each case. Besides, the Potency result in [16], in [5], in assay [7], in [8], in assay [9] and in assay [10] was “inactive” each time. In addition, the Potency result in assay [11] was “inactive”. In assay [19], the outcome was inactive.
